Test systems include NCI-H23 lung; NCI-H226 lung; NCI-H322M lung; HOP-62 NSCLC; NCI-H460 lung; HOP-92 NSCLC; NCI-H522 lung; A549/ATCC NSCLC; 786-0 renal; COLO 205 colon; DU-145 prostate; K-562 leukemia; MALME-3M melanoma; MDA-MB-231 breast; RXF 393 renal; SF-268 CNS; SF-295 CNS; SF-539 CNS; UACC-257 melanoma; M14 melanoma.
What all share (test): NCI-60 one-dose screen, 48 h (100 = growth as untreated, 0 = no growth, -100 = all killed)
Details in all cases: 10 µM unless noted

Molecules are shown by their SMILES. The panel holds about 83,000 compounds, 20% with a hit somewhere; the sample as a whole holds those more often.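 Cell lines were cultured in 96-well plates, exposed to a single compound concentration, and assessed for percent growth 48 hours later.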 Values without a mark were called inactive. Activity calls are given as the source filed them. The calls were made as follows: active = growth percent below 10; inactive = the rest.

In PubChem BioAssay (NCI) one finds growth data, which are given here for 8 molecules.

As to `C[C@H]1[C@H](C)CC[C@]2(C(=O)NCCNCCN)CC[C@]3(C)C(=CC[C@@H]4[C@@]5(C)CCC(=O)C(C)(C)[C@@H]5CC[C@]43C)[C@H]12`, the growth in the assay on NCI-H23 lung was 94.2%; with NCI-H226 lung it was 99.3%; in the assay on NCI-H322M lung, 85%; in the assay with HOP-62 NSCLC it was 81.1%; in the assay on NCI-H460 lung, -80% (active); with HOP-92 NSCLC, 52.9%. Besides, the growth in the assay with NCI-H522 lung was 54.3%; with A549/ATCC NSCLC, 42.4%; in the assay with 786-0 renal, 80.7%; in the assay with COLO 205 colon, -49.9% (active); in the assay on DU-145 prostate, 51.6%; in the assay with K-562 leukemia it was -9.33% (active). In addition, the growth in the assay with MALME-3M melanoma was 71.3%; with MDA-MB-231 breast, 52.9%; with RXF 393 renal, 85%; in the assay on SF-268 CNS, 72.6%; in the assay with SF-295 CNS it was 102%; in the assay on SF-539 CNS, -28.3% (active). The results for the growth with UACC-257 melanoma and with M14 melanoma were 88.7% and 40.9%, respectively.
`Cc1ccc(-c2csc(NC(=O)CSc3nc(N)cc(N)n3)n2)cc1`: the growth in the assay on NCI-H23 lung is 42.7%; in the assay with NCI-H226 lung it was 96.3%; with NCI-H322M lung, 87%; in the assay on HOP-62 NSCLC, 50.9%; with NCI-H460 lung, 78.6%; in the assay with HOP-92 NSCLC it was 89.3%. Also, the growth with NCI-H522 lung was 54.6%; in the assay on A549/ATCC NSCLC it was 62.7%; in the assay on 786-0 renal, 72.2%; in the assay with COLO 205 colon, 50.8%; in the assay on DU-145 prostate it was 77.2%; in the assay on K-562 leukemia, 20.1%. For the same molecule, the growth in the assay on MALME-3M melanoma was 57.9%; in the assay with MDA-MB-231 breast, 67.5%; in the assay with RXF 393 renal it was 92.1%; with SF-268 CNS it was 73.6%; in the assay on SF-295 CNS, 50.2%; in the assay on SF-539 CNS, 76.9%. In addition, the values for the growth in the assay on UACC-257 melanoma and with M14 melanoma were 79.9% and 67.8%, respectively.
`COc1ccccc1/C=C/C(=O)Nc1ccc(F)cc1`: the growth in the assay on NCI-H23 lung was 88.2%; in the assay with NCI-H226 lung, 98%; in the assay with NCI-H322M lung it was 104%; in the assay with HOP-62 NSCLC, 88.7%; in the assay on NCI-H460 lung it was 102%; in the assay on HOP-92 NSCLC it was 86.8%. In addition, the growth was 72.4% in the assay with NCI-H522 lung; 92.9% in the assay on A549/ATCC NSCLC; 97.7% in the assay with 786-0 renal; 101% in the assay with COLO 205 colon; 98.6% in the assay on DU-145 prostate; 84.8% with K-562 leukemia. Also, the growth in the assay on MALME-3M melanoma is 95.9%; in the assay with MDA-MB-231 breast, 88.6%; in the assay on RXF 393 renal it was 102%; in the assay on SF-268 CNS it was 99.7%; in the assay on SF-295 CNS, 96%; in the assay on SF-539 CNS, 101%. The growth is 99.4% in the assay with UACC-257 melanoma and 96.7% with M14 melanoma.
For the molecule `O=C(/C=C/c1ccco1)Nc1ncc(Cc2cc(Cl)ccc2Cl)s1`, the growth is 33.4% in the assay on NCI-H23 lung; 39.4% with NCI-H226 lung; 43.7% in the assay on NCI-H322M lung; 17.8% in the assay on HOP-62 NSCLC; 3.88% (active) in the assay with NCI-H460 lung; 72.4% in the assay on HOP-92 NSCLC. The growth is -4.32% (active) in the assay with NCI-H522 lung; 19.8% with A549/ATCC NSCLC; 31.4% in the assay on 786-0 renal; -14.2% (active) in the assay on COLO 205 colon; 13.9% with DU-145 prostate; 7.9% (active) in the assay with K-562 leukemia. Besides, the growth in the assay on MALME-3M melanoma was 49%; in the assay with MDA-MB-231 breast, 47.4%; in the assay with RXF 393 renal it was -2.79% (active); with SF-268 CNS, 44%; in the assay on SF-295 CNS it was 9.56% (active); in the assay on SF-539 CNS, -18.8% (active). The growth with UACC-257 melanoma was 38.8%; in the assay with M14 melanoma, 6.81% (active).
For `C=C(C)[C@@H]1CC[C@]2(C(=O)Nc3ccccn3)CC[C@]3(C)[C@H](CC[C@@H]4[C@@]5(C)CCCNC(C)(C)[C@@H]5CC[C@]43C)[C@@H]12`, the growth is 19.5% in the assay on NCI-H23 lung; 43.3% in the assay on NCI-H226 lung; 65.5% with NCI-H322M lung; 30.4% in the assay with HOP-62 NSCLC; -40.3% (active) with NCI-H460 lung; 41.8% with HOP-92 NSCLC. In addition, the growth in the assay with NCI-H522 lung was 12.6%; with A549/ATCC NSCLC it was 23.1%; with 786-0 renal, 33.9%; with COLO 205 colon it was -62.2% (active); in the assay on DU-145 prostate, 34.8%; with K-562 leukemia, -1.45% (active). Further, the growth with MALME-3M melanoma was -2.67% (active); in the assay with MDA-MB-231 breast it was 49.9%; in the assay with RXF 393 renal, 51.3%; in the assay with SF-268 CNS, 39.8%; in the assay with SF-295 CNS, 44.4%; with SF-539 CNS, 34.1%. In addition, the growth in the assay on UACC-257 melanoma is 9.84% (active); with M14 melanoma, 26.6%.
Regarding `C=C1C(=O)O[C@H]2[C@H]1CC/C(COC(=O)NCc1ccc(Cn3c(=O)sn(-c4ccc(I)cc4)c3=O)cc1)=C\CC[C@@]1(C)O[C@@H]21`, the growth with NCI-H23 lung is 94.8%; in the assay on NCI-H226 lung it was 89.6%; with NCI-H322M lung it was 101%; with HOP-62 NSCLC, 97.8%; with NCI-H460 lung it was 91.9%; with HOP-92 NSCLC, 54.9%. Moreover, the growth with NCI-H522 lung was 2.14% (active); with A549/ATCC NSCLC, 94.9%; in the assay on 786-0 renal, 75.2%; with COLO 205 colon, 36.9%; with DU-145 prostate, 47.9%; in the assay on K-562 leukemia it was 7.33% (active). Also, the growth in the assay with MALME-3M melanoma was 82.3%; in the assay with MDA-MB-231 breast, 73.5%; with RXF 393 renal, 61.2%; in the assay on SF-268 CNS, 87.1%; in the assay with SF-295 CNS, 99.8%; with SF-539 CNS it was 98.7%. Further, the growth in the assay on UACC-257 melanoma is 75.7%; with M14 melanoma, 73.1%.
As for `CCOC(=O)NCCCC(=O)NCCc1ccccc1`, the growth in the assay with NCI-H23 lung is 98.9%; in the assay on NCI-H226 lung, 96.3%; with NCI-H322M lung, 106%; in the assay with HOP-62 NSCLC it was 108%; in the assay with NCI-H460 lung, 110%; with HOP-92 NSCLC, 111%. For the same molecule, the growth in the assay on NCI-H522 lung is 106%; in the assay on A549/ATCC NSCLC, 107%; in the assay on 786-0 renal, 105%; with COLO 205 colon it was 114%; with DU-145 prostate it was 103%; with K-562 leukemia, 106%. Further, the growth was 103% with MALME-3M melanoma; 108% in the assay with MDA-MB-231 breast; 101% in the assay with RXF 393 renal; 101% in the assay on SF-268 CNS; 104% with SF-295 CNS; 106% with SF-539 CNS. The growth with UACC-257 melanoma is 103%; in the assay with M14 melanoma it was 102%.
`COc1cc(/C=C/c2cc(/C=C/c3ccc(O)c(OC)c3)n(C(=O)Nc3ccc(Cl)cc3)n2)ccc1O`: the growth was 3.16% (active) in the assay with NCI-H23 lung; 5.73% (active) in the assay with NCI-H226 lung; 22.1% in the assay with NCI-H322M lung; 17.1% in the assay on HOP-62 NSCLC; 9.41% (active) with NCI-H460 lung; -4.7% (active) in the assay on HOP-92 NSCLC. Besides, the growth is -4.94% (active) in the assay with NCI-H522 lung; 4.03% (active) in the assay with A549/ATCC NSCLC; -2.2% (active) in the assay on 786-0 renal; 7.57% (active) in the assay with COLO 205 colon; 11.7% in the assay on DU-145 prostate; -7.3% (active) in the assay on K-562 leukemia. In addition, the growth is 3.94% (active) in the assay on MALME-3M melanoma; 14.3% with MDA-MB-231 breast; -53.6% (active) in the assay on RXF 393 renal; 13.9% with SF-268 CNS; -21.9% (active) with SF-295 CNS; 0.163% (active) in the assay on SF-539 CNS. Also, the growth was 3.11% (active) in the assay with UACC-257 melanoma and 4.04% (active) in the assay on M14 melanoma.
